Source: PubChem BioAssay AID1159580 (chemical genetic matrix, 2015)
Screen size: about 5,500 compounds; about 2,000 (36%) were called active. Roughly 18% stayed inconclusive and do not appear here. Rule as the data show it: active = normalized growth mostly below about 0.91 (no sharp cut-off); inconclusive = no clear call, values can overlap the other calls; inactive = mostly above about 0.92. Some of the results follow.

Experiment: chemical genetic growth profiling, strain panel (AID 1159580);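 also: tested at 20 µM; growth read once vehicle control cultures reached saturation at 30 °C; 1 = growth at the plate median or of vehicle wells; lower values mean less growth of the strain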
Settings: S. cerevisiae deletion strains, growth OD

Measured: normalized growth

O=C(O)COc1ccc(Cl)cc1Cl
inactive: locus YAL013W, strain DEP1, stronger effect = lower value 1.01 | locus YAL021C, strain ccr4, stronger effect = lower value 0.997 | locus YAL026C, strain drs2, stronger effect = lower value 1.01 | locus YAL030W, strain snc1, stronger effect = lower value 0.988 | locus YBL061C, strain skt5, stronger effect = lower value 0.997 | locus YBR009C, strain hhf1, stronger effect = lower value 0.992 | locus YBR021W, strain FUR4, stronger effect = lower value 1 | locus YBR023C, strain chs3, stronger effect = lower value 0.992 | locus YBR171W, strain sec66, stronger effect = lower value 1 | locus YBR229C, strain ROT2, stronger effect = lower value 0.999 | locus YBR231C, strain swc5, stronger effect = lower value 0.989 | locus YBR279W, strain paf1, stronger effect = lower value 0.992 | locus YCL011C, strain gbp2, stronger effect = lower value 1 | locus YCL016C, strain dcc1, stronger effect = lower value 0.994 | locus YCL029C, strain bik1, stronger effect = lower value 1.03 | locus YCL061C, strain MRC1, stronger effect = lower value 0.995 | locus YCL069W, strain vba3, stronger effect = lower value 1 | locus YCR088W, strain abp1, stronger effect = lower value 1 | locus YDL005C, strain med2, stronger effect = lower value 0.992 | locus YDL035C, strain GPR1, stronger effect = lower value 1.03 | locus YDL040C, strain nat1, stronger effect = lower value 0.996 | locus YDL074C, strain BRE1, stronger effect = lower value 1.05 | locus YDL101C, strain DUN1, stronger effect = lower value 0.999 | locus YDL134C, strain PPH21, stronger effect = lower value 1.02 | locus YDL185W, strain tfp1, stronger effect = lower value 1.02 | locus YDL192W, strain arf1, stronger effect = lower value 1.02 | locus YDR001C, strain nth1, stronger effect = lower value 1 | locus YDR069C, strain doa4, stronger effect = lower value 0.986 | locus YDR101C, strain arx1, stronger effect = lower value 1.02 | locus YDR137W, strain rgp1, stronger effect = lower value 1.01 | locus YDR150W, strain NUM1, stronger effect = lower value 1.01 | locus YDR159W, strain sac3, stronger effect = lower value 0.982 | locus YDR162C, strain NBP2, stronger effect = lower value 1.01 | locus YDR195W, strain ref2 0.968 | locus YDR297W, strain sur2, stronger effect = lower value 1.01 | locus YDR318W, strain mcm21, stronger effect = lower value 1.03 | locus YDR334W, strain swr1, stronger effect = lower value 1 | locus YDR335W, strain msn5, stronger effect = lower value 0.998 | locus YDR388W, stronger effect = lower value 1.02 | locus YDR392W, strain spt3, stronger effect = lower value 1 | locus YDR502C, strain sam2, stronger effect = lower value 1.02 | locus YEL003W, strain gim4, stronger effect = lower value 0.995 | locus YEL037C, strain rad23, stronger effect = lower value 1.01 | locus YEL061C, strain CIN8 (second series), stronger effect = lower value 0.989 | locus YEL061C, strain CIN8, stronger effect = lower value 1 | locus YER015W, strain faa2, stronger effect = lower value 0.997 | locus YER016W, strain bim1, stronger effect = lower value 1 | locus YER110C, stronger effect = lower value 1.02 | locus YER111C, strain swi4, stronger effect = lower value 0.977 | locus YER155C, strain BEM2 (second series), stronger effect = lower value 1.01 | locus YER155C, strain BEM2, stronger effect = lower value 1.01 | locus YER167W, strain BCK2, stronger effect = lower value 1.02 | locus YFR010W, strain ubp6, stronger effect = lower value 0.998 | locus YGL078C, strain dbp3, stronger effect = lower value 1.02 | locus YGL086W, strain mad1, stronger effect = lower value 1.01 | locus YGL167C, strain pmr1, stronger effect = lower value 1 | locus YGL173C, strain kem1, stronger effect = lower value 0.984 | locus YGL227W, strain vid30, stronger effect = lower value 0.987 | locus YGL240W, strain doc1, stronger effect = lower value 0.982 | locus YGL248W, strain PDE1, stronger effect = lower value 1.03 | locus YGL253W, strain hxk2, stronger effect = lower value 0.995 | locus YGR078C, strain PAC10, stronger effect = lower value 1.02 | locus YGR135W, strain pre9, stronger effect = lower value 1.02 | locus YGR229C, strain SMI1, stronger effect = lower value 1.04 | locus YGR252W, strain gcn5, stronger effect = lower value 1.03 | locus YHR013C, strain ard1, stronger effect = lower value 0.995 | locus YHR027C, strain rpn1, stronger effect = lower value 0.994 | locus YHR030C, strain SLT2, stronger effect = lower value 0.999 | locus YHR079C, strain IRE1 (second series), stronger effect = lower value 1.03 | locus YHR094C, strain hxt1, stronger effect = lower value 1.01 | locus YHR129C, strain ARP1, stronger effect = lower value 1 | locus YHR142W, strain chs7, stronger effect = lower value 1.01 | locus YHR200W, strain rpn10, stronger effect = lower value 1.01 | locus YIL066C, strain RNR3, stronger effect = lower value 1.02 | locus YIL073C, strain SPO22, stronger effect = lower value 1.1 | locus YIL125W, strain kgd1, stronger effect = lower value 1.03 | locus YIR030C, strain dcg1, stronger effect = lower value 1.02 | locus YJL092W, strain hpr5, stronger effect = lower value 0.987 | locus YJL095W, strain BCK1 (second series), stronger effect = lower value 0.987 | locus YJL095W, strain BCK1, stronger effect = lower value 1.02 | locus YJL115W, strain asf1, stronger effect = lower value 1 | locus YJL129C, strain trk1, stronger effect = lower value 1.02 | locus YJL134W, strain LCB3, stronger effect = lower value 1 | locus YJL154C, strain vps35, stronger effect = lower value 1 | locus YJL164C, strain tpk1, stronger effect = lower value 1 | locus YJL166W, strain qcr8, stronger effect = lower value 0.992 | locus YJL168C, strain set2, stronger effect = lower value 1.02 | locus YJL187C, strain SWE1 (second series), stronger effect = lower value 1.01 | locus YJL187C, strain SWE1, stronger effect = lower value 1
